Experimental data: PubChem BioAssay (NCI)
About 83,000 compounds went through this panel and 20% of them were active in at least one assay; those are over-represented in the sample as a whole.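 Each cell line was grown in a 96-well plate and treated with one concentration of compound for 48 hours. Values below 10 were considered active.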 Active and inactive are the calls of the source.

What was measured:
Assay in all cases: NCI-60 one-dose screen, 48 h (100 = growth as untreated, 0 = no growth, -100 = all killed)
Settings in all cases: 10 µM unless noted
[1] = test system: T-47D breast
[2] = test system: BT-549 breast
[3] = test system: MDA-MB-435 melanoma
[4] = test system: SW-620 colon
[5] = test system: MCF7 breast
[6] = test system: HCT-116 colon
[7] = test system: HCC-2998 colon
[8] = test system: KM12 colon

Measured: growth

O=[N+]([O-])c1ccc(SSc2ccc([N+](=O)[O-])cc2Cl)c(Cl)c1
inactive: [1] 70.6% | [2] 97.4% | [3] 113% | [4] 97.6% | [5] 77.3% | [6] 91.1% | [7] 106% | [8] 98%

CN1C(=O)N(C)C2C1NN=c1s/c(=C\c3ccc(C(F)(F)F)cc3)c(=O)n12 (configuration not stated)
active: [3] -52.1%
inactive: [1] 24.6% | [2] 50.4% | [4] 19.1% | [5] 12% | [6] 26.9% | [7] 54.9% | [8] 16.3%

CCOC(=O)c1cc(C(=O)OCC)c(C)nc1C
inactive: [1] 102% | [2] 115% | [3] 105% | [4] 110% | [5] 90.9% | [6] 105% | [7] 103% | [8] 111%

COc1cccc(NC(=O)OC(C)C)c1
inactive: [1] 93.8% | [2] 103% | [3] 92.8% | [4] 96.6% | [5] 102% | [6] 101% | [7] 96.7% | [8] 103%

COc1cc(/C=C2\CN(C(=O)OC(C)(C)C)C/C(=C\c3ccc(O)c(OC)c3)C2=O)ccc1O
inactive: [1] 92.1% | [2] 85.4% | [3] 99.4% | [4] 99.9% | [5] 85.9% | [6] 68.6% | [7] 106% | [8] 99.1%

CCCCCCCCN=C(NCCCCCCCC)SCc1cccc2ccccc12
active: [1] -97.5% | [2] -74.8% | [3] -95.6% | [4] -91.6% | [5] -88.9% | [6] -83.3% | [7] -96.4% | [8] -94.1%

CCn1c(Cc2ccccc2Nc2c(Cl)cccc2Cl)nnc1SCC(=O)Nc1ccccc1C(F)(F)F
inactive: [1] 47.6% | [2] 94.4% | [3] 99.5% | [4] 99.3% | [5] 86.3% | [6] 77.8% | [7] 99.9% | [8] 97.6%

CC(C)CCSc1nc(Nc2ccccc2)c(C#N)c(-c2ccc(F)cc2)n1
inactive: [1] 46.5% | [2] 79% | [3] 82.5% | [4] 46.5% | [5] 65.2% | [6] 24% | [7] 83.1% | [8] 84.8%

O=C1OC(/C=C/c2ccccc2)=NC/1=C/c1ccccc1[N+](=O)[O-]
inactive: [1] 90.5% | [2] 89.8% | [3] 108% | [4] 103% | [5] 90.7% | [6] 104% | [7] 104% | [8] 102%

CS(=O)(=O)c1ccc(C(=O)N2N=C(c3ccccc3)CC2c2ccc3c(c2)OCO3)cc1 (configuration not stated)
inactive: [1] 78.5% | [2] 86.3% | [3] 113% | [4] 100% | [5] 84.1% | [6] 81.7% | [7] 99.3% | [8] 93.6%

Fc1ccc(-c2cnc3nonc3n2)c(F)c1
inactive: [1] 80.8% | [2] 91.6% | [3] 84.4% | [4] 97% | [5] 85% | [6] 96.9% | [7] 93.5% | [8] 82.9%

CCSc1cnnc2ccccc12
inactive: [1] 107% | [2] 116% | [3] 105% | [4] 113% | [5] 108% | [6] 106% | [7] 101% | [8] 113%

CO[C@H](C(=O)[C@@H](O)[C@@H](C)O)[C@@H]1Cc2cc3cc(O[C@H]4C[C@@H](O[C@H]5C[C@@H](O)[C@H](O)C(C)O5)[C@H](O)C(C)O4)c(C)c(O)c3c(O)c2C(=O)[C@H]1O[C@H]1C[C@@H](O[C@H]2C[C@@H](O[C@H]3C[C@](C)(O)C(=O)C(C)O3)[C@@H](O)C(C)O2)[C@H](O)C(C)O1 (some centres not stated)
active: [1] -8.49% | [2] -24.5% | [3] -41.3% | [4] 8.29% | [5] 6.66% | [6] 4.55% | [7] -9.52% | [8] 1.23%

Cc1ccsc1C(=O)CC(=O)C(F)(F)C(F)(F)C(F)(F)F
inactive: [1] 101% | [2] 125% | [3] 105% | [4] 103% | [5] 96.6% | [6] 109% | [7] 111% | [8] 107%

COc1cccc(-c2cc(-c3cccs3)c(C#N)c(=O)[nH]2)c1
inactive: [1] 93.3% | [2] 113% | [3] 103% | [4] 105% | [5] 94.2% | [6] 101% | [7] 125% | [8] 101%

COc1ccc(N=C2CSc3nnc(-c4cc(F)c(Cl)cc4Cl)n3N2)cc1
active: [1] -20.1% | [2] -21.2% | [3] -45.6% | [4] -47.1% | [5] -34.3% | [6] -61.4% | [7] -71.4% | [8] -12.3%

COc1cc(C2CC(c3ccc(Cl)cc3)=NN2C(C)=O)ccc1Oc1nc2c(c(=O)n(C)c(=O)n2C)n1C (configuration not stated)
inactive: [1] 76.8% | [2] 83.2% | [3] 64.1% | [4] 98.1% | [5] 70.2% | [6] 85.5% | [7] 87.3% | [8] 78.2%

CC(=O)O[C@H]1CC[C@]2(C)[C@H]3CC=C4[C@@H]5CC(C)(C)CC[C@]5(C(=O)OCC(COC(=O)C(Cl)Cl)(COC(=O)C(Cl)Cl)NC(=O)C(Cl)Cl)CC[C@@]4(C)[C@]3(C)CC[C@H]2C1(C)C
inactive: [1] 32.7% | [2] 75.2% | [3] 78.6% | [4] 79.4% | [5] 41.9% | [6] 26.7% | [7] 86.9% | [8] 52.2%

O=S1(=O)NCCCN1CCNc1nccc(-c2c(-c3cccc(O)c3)nc3sccn23)n1
inactive: [1] 78.3% | [2] 86% | [3] 24.6% | [4] 88% | [5] 91.8% | [6] 31% | [7] 108% | [8] 102%

Cc1ccc([C@H]2c3[nH]c4ccccc4c3C[C@H]3C(=O)N(CCCCCCC(=O)NO)CC(=O)N23)cc1
inactive: [1] 19.5% | [2] 68% | [3] 38.3% | [4] 36.5% | [5] 35.5% | [6] 15.8% | [7] 55.6% | [8] 48.2%

CCN1C(=O)C(C)C=C(C)C=C1C (configuration not stated)
inactive: [1] 102% | [2] 124% | [3] 114% | [4] 114% | [5] 106% | [6] 112% | [7] 103% | [8] 100%

O=c1c2cc(Cl)ccc2oc2ccc(OCCCCCN3CCCCCC3)cc12
inactive: [1] 74.4% | [2] 79% | [3] 80.8% | [4] 84.6% | [5] 75.3% | [6] 57.8% | [7] 88.5% | [8] 84.8%

CN1C(=O)N(C)C2C1NN=c1s/c(=C\c3ccc(Br)cc3)c(=O)n12 (configuration not stated)
inactive: [1] 28.7% | [2] 50.8% | [4] 20% | [5] 13.4% | [6] 25% | [7] 53% | [8] 23.3%
active: [3] -50.4%

N/C(=N\OC(=O)c1ccccc1)C(C(=O)NOC(=O)c1ccccc1)C1CCCCC1 (configuration not stated)
inactive: [1] 72.1% | [2] 74.4% | [3] 38.9% | [4] 82.1% | [5] 65.6% | [6] 36.7% | [7] 98% | [8] 19.9%

CNC(=O)c1c(NC(=O)c2ccc(C(C)C)cc2)sc2c1CCC(=O)C2
active: [1] -36.6% | [2] -11.2% | [3] 9.66% | [4] -35.5% | [5] 0.569% | [6] -31.2% | [7] -55.3% | [8] -17.9%

O=c1c2cc(Cl)ccc2oc2ccc(OCCCCCN3CCCCC3)cc12
inactive: [1] 60.1% | [2] 64.6% | [4] 33.7% | [5] 56.5% | [6] 11.5% | [7] 74.7% | [8] 65%
active: [3] -24%

Cc1cc2nc(CN)[nH]c2cc1C
inactive: [1] 94.4% | [2] 101% | [3] 109% | [4] 108% | [5] 96.7% | [6] 104% | [7] 106% | [8] 103%

Cc1csc(N/N=C/c2ccncc2)n1
inactive: [1] 94% | [2] 105% | [3] 104% | [4] 103% | [5] 87.1% | [6] 97.6% | [7] 99.9% | [8] 106%

NNC(=O)CSc1nc2scc(-c3ccccc3)c2c(=O)n1-c1ccccc1
inactive: [1] 104% | [2] 131% | [3] 121% | [4] 112% | [5] 97.8% | [6] 91.9% | [7] 84.2% | [8] 108%
